Compound activity deposited in PubChem by National Center for Advancing Translational Sciences (NCATS).
FLuc modulator – qHTS profiling assay for firefly luciferase inhibitor/activator using purifed enzyme and Km concentrations of substrates (counterscreen for miR-21 project) | purified FLuc, Km substrates, luminescence inhibition | Luciferin 4-monooxygenase (Photinus pyralis), P08659 | 6.9% of 360,000 active | Potency, µM (highest dose often 57.5 µM), hits mostly inhibitors; also: nearly all actives have a fitted effect of over 55% in size
Target sequence (P08659 whole entry, looked up): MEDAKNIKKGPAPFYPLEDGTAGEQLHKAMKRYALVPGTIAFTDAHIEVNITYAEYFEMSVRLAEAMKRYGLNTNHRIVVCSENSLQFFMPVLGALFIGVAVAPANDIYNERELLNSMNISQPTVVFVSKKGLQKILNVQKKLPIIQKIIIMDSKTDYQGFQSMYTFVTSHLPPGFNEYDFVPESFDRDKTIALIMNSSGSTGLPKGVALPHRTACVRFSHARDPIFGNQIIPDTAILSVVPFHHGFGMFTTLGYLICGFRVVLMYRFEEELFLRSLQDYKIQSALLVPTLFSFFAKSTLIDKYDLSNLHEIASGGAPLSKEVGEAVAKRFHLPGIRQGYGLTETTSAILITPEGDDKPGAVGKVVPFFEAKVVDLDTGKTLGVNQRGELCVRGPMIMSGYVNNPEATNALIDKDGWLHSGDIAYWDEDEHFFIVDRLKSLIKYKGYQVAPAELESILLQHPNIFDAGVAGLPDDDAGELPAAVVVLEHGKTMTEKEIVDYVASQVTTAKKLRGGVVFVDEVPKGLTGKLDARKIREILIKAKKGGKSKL
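Purified P. pyralis luciferase, 10 nM final, with Km-level 10 uM D-luciferin and 10 uM ATP in 50 mM Tris acetate pH 7.5, 10 mM Mg acetate, 0.01% Tween-20, 0.05% BSA; 6-point qHTS titration about 60 µM downward; luminescence read.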
KinaseGlo FLuc – Counterscreen for Luciferase (Kinase-Glo TM) Inhibition; Kinase-Glo luciferase, ATP luminescence, 8 min; AID 1379, 2008; Potency, µM (doses to about 38.3 µM), usual class: inhibitors; 0.28% of 200,000 active; also: nearly all actives have a fitted effect of over 60% in size
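Compound is pinned into ATP-containing buffer (10 uM ATP, imidazole pH 7.2, 7 mM MgCl2). Kinase-Glo luciferase reagent is then added. Light output is recorded following an 8-min room-temperature incubation.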
ELG1 genotoxic – qHTS screen for small molecules that induce genotoxicity in human embryonic kidney (HEK293T) cells expressing luciferase-tagged ELG1 | HEK293T ELG1-luciferase reporter, luminescence, 16 h | Potency, µM (top dose mostly 46 µM), hits mostly activators | AID 504466, 2011 | 1.3% of 330,000 active; also: nearly all actives have a fitted effect of over 60% in size
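ELG1-luciferase HEK293T cells, 2,000/well; compound pinned in; 16 hr, 37 °C, 5% CO2; ONE-Glo, 30 min RT; luminescence on CCD imager.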
SMN2 splice up – qHTS Assay for Enhancers of SMN2 Splice Variant Expression | HEK293 SMN2-luciferase splicing reporter, luminescence, 30-36 h | Potency, µM (series often up to 46.1 µM), actives largely listed as activators | 2.8% of 210,000 active; also: nearly all actives have a fitted effect of over 55% in size
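HEK293 cells carry an SMN2 minigene-luciferase reporter in which exon 7 inclusion puts luciferase in frame. Cells were seeded at 2000 cells/well, attached for 10-12 hours, then exposed to compounds for 30-36 hours at 37C before ONE-Glo luminescence.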
NPC1 promoter act – qHTS Assay for NPC1 Promoter Activators; Huh7 NPC1 promoter luciferase reporter, 24 h; Potency, µM (highest dose often 9.22 µM), hits mostly activators; 2.4% of 320,000 active; AID 485313, 2010; also: nearly all actives have a fitted effect of over 60% in size
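Huh7 cells stably carrying NPC1 promoter–luciferase, plated in Opti-MEM with 10% FBS for 2 h, were exposed to compound in DMSO for 24 h at 37 °C; luciferase reagent was added for 10 min and luminescence read.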
Rab9 prom act – qHTS Assay for Rab9 Promoter Activators | 2.8% of 320,000 active | Potency, µM (titrated, usually from 9.22 µM), actives largely listed as activators | AID 485297, 2010 | Huh7 Rab9 promoter-luciferase reporter, luminescence, 24 h; also: nearly all actives have a fitted effect of over 60% in size
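Promoter activation is measured as luciferase luminescence in Huh7 cells stably transfected with a Rab9 promoter–luciferase construct, following 24 h compound exposure at 37 °C and 10 min reagent incubation at ambient temperature.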
Large screens that a line does not name were inactive. Only some compounds are listed: those with a hit (about 7.5% of all), similar ones and a draw of the others. Calls follow the shape of the dose curve; as a rule, active = well fitted curve in the direction sought with a large enough effect; inconclusive = small, poorly fitted or top-dose-only effect, or another doubt; inactive = no such curve, though single readings can be large; an effect the other way counts as inactive or inconclusive.

COc1ccc(-c2cccc(-c3cc(=O)oc4ccc(C(C)(C)C)cc34)c2)cc1	none (no result: FLuc modulator, SMN2 splice up, NPC1 promoter act, Rab9 prom act)
CCN(CC(=O)NCc1ccc(Cl)cc1)C(=O)/C=C/c1ccc(Cl)c([N+](=O)[O-])c1	FLuc modulator 9.5µM (no result: KinaseGlo FLuc, SMN2 splice up)
CCOC(=O)C1(Cc2ccccc2)CCCN(C2CCN(C(C)=O)CC2)C1 (stereo unspecified)	none (no result: KinaseGlo FLuc, SMN2 splice up)
Cc1ccn2cc(-c3ccc(Br)cc3)nc2c1	FLuc modulator 0.15µM, ELG1 genotoxic inconclusive, NPC1 promoter act 2.8µM, Rab9 prom act 0.56µM (no result: KinaseGlo FLuc, SMN2 splice up)
COc1ccc(NC(=S)c2ccccc2)cc1	FLuc modulator 11µM, ELG1 genotoxic inconclusive, SMN2 splice up 14µM, NPC1 promoter act inconclusive, Rab9 prom act inconclusive
C/C(=N/Nc1ncc(Br)cn1)c1ccc(Br)cc1	none (no result: KinaseGlo FLuc, SMN2 splice up)
COc1cc(/C=C2/C(=O)NN(c3ccc(C)c(Cl)c3)C2=O)cc([N+](=O)[O-])c1O	FLuc modulator 19µM (no result: KinaseGlo FLuc, SMN2 splice up)
O=C(CC(C(=O)O)c1ccc(Cl)cc1Cl)c1ccc(Cl)cc1 (stereo unspecified)	none (no result: KinaseGlo FLuc, SMN2 splice up)
Fc1ccccc1Nc1nc2ccccc2n2nnnc12	FLuc modulator inconclusive, ELG1 genotoxic 13µM, SMN2 splice up inconclusive, Rab9 prom act inconclusive
O=C(CC(=O)NCCc1ccccc1)NCCc1ccccc1	none (no result: KinaseGlo FLuc, SMN2 splice up)
Cc1ccccc1C(=O)Nc1cccc(-c2cn3cccnc3n2)c1	none (no result: KinaseGlo FLuc, ELG1 genotoxic, SMN2 splice up, NPC1 promoter act, Rab9 prom act)
O=C(COc1ccc(Cl)cc1)NCCc1csc(-c2ccc(C(F)(F)F)cc2)n1	none (no result: KinaseGlo FLuc, ELG1 genotoxic, SMN2 splice up, NPC1 promoter act, Rab9 prom act)
Cc1ccc(S(=O)(=O)NCCCNS(=O)(=O)c2ccccc2Br)cc1	none (no result: FLuc modulator, KinaseGlo FLuc, SMN2 splice up, NPC1 promoter act, Rab9 prom act)
O=C(Nc1cccc(Cl)c1)c1cc(N=Nc2ccc([N+](=O)[O-])cc2Cl)ccc1O	FLuc modulator 12µM (no result: KinaseGlo FLuc, SMN2 splice up)
CCc1cccc(NC(=O)Nc2csc3c2CCCC3)c1	FLuc modulator inconclusive (no result: KinaseGlo FLuc, ELG1 genotoxic, NPC1 promoter act, Rab9 prom act)
Cc1cc2ncn(C(=O)c3ccc(F)cc3)c2cc1C	FLuc modulator 13µM (no result: KinaseGlo FLuc, SMN2 splice up)
CC(C)=NNc1nc(-c2ccc([N+](=O)[O-])cc2)cs1	FLuc modulator inconclusive
CCC(C)(C)NC(=O)C(c1ccc(OC)cc1)N(C(=O)CCC(=O)Nc1cc(C)on1)c1ccccc1F (stereo unspecified)	none (no result: KinaseGlo FLuc, SMN2 splice up)
CCOC(=O)Cn1ncc2c3ccccc3n(CC(=O)OCC)c2c1=O	none (no result: KinaseGlo FLuc, SMN2 splice up)
CC1CCC(NC(=O)CCCn2sc3ccccc3c2=O)CC1 (stereo unspecified)	none (no result: KinaseGlo FLuc, SMN2 splice up)
CCc1ccc(NC(=O)C2CCCN(S(=O)(=O)c3cccc4cccnc34)C2)cc1 (stereo unspecified)	none (no result: KinaseGlo FLuc, ELG1 genotoxic, NPC1 promoter act, Rab9 prom act)
CC(=O)Oc1ccc(C(=O)Nc2ccc3c(c2)OCCO3)cc1	FLuc modulator 10.7µM, ELG1 genotoxic inconclusive, NPC1 promoter act 1µM, Rab9 prom act 1.58µM (no result: KinaseGlo FLuc, SMN2 splice up)
Oc1cc2ccccc2nc1-c1ccccc1Cl	none (no result: KinaseGlo FLuc, SMN2 splice up)
CC(/C=C/c1ccc(N(C)C)cc1)=N\N=C(/N)SC1CC(=O)N(c2ccc(C(=O)O)cc2)C1=O (stereo unspecified)	FLuc modulator 1.1µM, ELG1 genotoxic inconclusive, SMN2 splice up inconclusive, Rab9 prom act inconclusive
Oc1ccc(-c2csc(Nc3ccccn3)n2)c(O)c1	FLuc modulator 4.8µM, ELG1 genotoxic 9.2µM, NPC1 promoter act 1.8µM, Rab9 prom act 3.2µM (no result: KinaseGlo FLuc, SMN2 splice up)
CC(=O)Nc1ccc(NC(=O)C(NC(=O)C2CCC(C)CC2)C(C)C)cc1 (stereo unspecified)	none (no result: KinaseGlo FLuc, ELG1 genotoxic, NPC1 promoter act, Rab9 prom act)
Cc1cccnc1Nc1nc(-c2ccc(O)cc2O)cs1	FLuc modulator 15µM, ELG1 genotoxic inconclusive, NPC1 promoter act inconclusive, Rab9 prom act 3.2µM (no result: KinaseGlo FLuc, SMN2 splice up)
CC1=C(c2ccc(C)cc2)[N+](=O)C(C)(C)N1[O-]	FLuc modulator 9.53µM, ELG1 genotoxic inconclusive, Rab9 prom act 3.98µM (no result: SMN2 splice up)
Cc1ccc(O)c(NC(=O)c2cc([N+](=O)[O-])ccc2Cl)c1	none
COc1ccc2oc(=O)c(-c3cn4ccc(C)cc4n3)cc2c1	FLuc modulator inconclusive, ELG1 genotoxic 21µM, NPC1 promoter act inconclusive, Rab9 prom act 3.2µM
CCc1ccc(CN2CCc3nc(Nc4ccc5c(c4)OCCO5)ncc3C2)cc1	none (no result: KinaseGlo FLuc, ELG1 genotoxic, SMN2 splice up, NPC1 promoter act, Rab9 prom act)
CC(C)c1cc(C(=O)N/N=C/c2cccnc2)cs1	FLuc modulator inconclusive, SMN2 splice up inconclusive
Cc1cccc(C(=O)NC2CCN(CC(=O)Nc3ccc4c(c3)OCO4)CC2)c1	none (no result: SMN2 splice up)
COc1ccc(/C=C/C(=O)Nc2ccc3nc4c(c(Nc5ccc(OC)c(OC)c5)c3c2)CCCC4)cc1	none (no result: KinaseGlo FLuc, ELG1 genotoxic, NPC1 promoter act, Rab9 prom act)
